NPC1 prom act = qHTS Assay for NPC1 Promoter Activators; Potency, µM (top dose mostly 9.22 µM), for inactives: at the top dose activation, usual class: activators; AID 485313, 2010; 2.4% of 320,000 active; Huh7 NPC1 promoter luciferase reporter, 24 h; note: % of control where 0% means no effect; nearly all actives have a fitted effect of over 60% in size
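Quantitative HTS used a cell-based reporter: Huh7 cells stably bearing the NPC1 promoter upstream of luciferase were treated with compounds for 24 h, and promoter activation was read as luminescence.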
SMN2 splice enh = qHTS Assay for Enhancers of SMN2 Splice Variant Expression | HEK293 SMN2-luciferase splicing reporter, luminescence, 30-36 h | Potency, µM (series often up to 46.1 µM), without a hit: top-dose activity change, positive = activation, actives largely listed as activators | 2.8% of 210,000 active; note: % of control where 0% means no effect; nearly all actives have a fitted effect of over 55% in size
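qHTS luciferase splicing reporter: luminescence rises when SMN2 exon 7 is included in transfected HEK293 cells. Compound exposure lasted 30-36 h at 37C, with 4.5 mM final sodium butyrate as control, followed by a ONE-Glo read.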
FLuc modulator = qHTS profiling assay for firefly luciferase inhibitor/activator using purifed enzyme and Km concentrations of substrates (counterscreen for miR-21 project) | 6.9% of 360,000 active | purified FLuc, Km substrates, luminescence inhibition | AID 588342, 2011 | Luciferin 4-monooxygenase (Photinus pyralis), P08659 | Potency, µM (series often up to 57.5 µM), for inactives: top-dose activity change, negative = inhibition, most hits filed as inhibitors;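 note: plate controls were vehicle for no effect and reference inhibitor for full effect; nearly all actives have a fitted effect of over 55% in size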
Target sequence (P08659 whole entry, looked up): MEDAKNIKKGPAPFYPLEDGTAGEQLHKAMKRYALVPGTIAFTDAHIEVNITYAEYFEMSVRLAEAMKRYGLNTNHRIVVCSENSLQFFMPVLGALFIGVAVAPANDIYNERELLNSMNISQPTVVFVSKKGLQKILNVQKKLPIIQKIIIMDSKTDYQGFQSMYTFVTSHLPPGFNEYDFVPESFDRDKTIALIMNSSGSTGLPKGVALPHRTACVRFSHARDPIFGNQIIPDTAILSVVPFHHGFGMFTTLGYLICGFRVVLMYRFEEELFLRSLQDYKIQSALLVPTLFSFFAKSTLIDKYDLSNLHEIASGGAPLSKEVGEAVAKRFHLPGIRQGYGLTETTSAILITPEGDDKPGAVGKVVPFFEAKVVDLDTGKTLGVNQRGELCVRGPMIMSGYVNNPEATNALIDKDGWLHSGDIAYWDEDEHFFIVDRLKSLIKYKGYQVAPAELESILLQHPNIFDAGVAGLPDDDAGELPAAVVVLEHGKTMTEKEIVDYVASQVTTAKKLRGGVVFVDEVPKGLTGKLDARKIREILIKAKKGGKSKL
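Purified P. pyralis luciferase, 10 nM final, with Km-level 10 uM D-luciferin and 10 uM ATP in 50 mM Tris acetate pH 7.5, 10 mM Mg acetate, 0.01% Tween-20, 0.05% BSA; 6-point qHTS titration about 60 µM downward; luminescence read.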
Luc counter = Counterscreen for Luciferase (Kinase-Glo TM) Inhibition. Luciferin 4-monooxygenase (Photuris pensylvanica), Q27757. Kinase-Glo luciferase, ATP luminescence, 8 min. Potency, µM (titrated, usually from 38.3 µM), without a hit: at the highest dose activity change, negative = inhibition, hits mostly inhibitors. 0.28% of 200,000 active; note: % is set by controls: 0 for no effect and ±100 for the full control effect; nearly all actives have a fitted effect of over 60% in size
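Recombinant Kinase-Glo luciferase, 10 uM ATP (linear range), luciferin; imidazole pH 7.2 / KCl / MgCl2 / Tween / BSA buffer; 8 min RT; luminescence.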
ELG1 genotox = qHTS screen for small molecules that induce genotoxicity in human embryonic kidney (HEK293T) cells expressing luciferase-tagged ELG1. AID 504466, 2011. Potency, µM (titrated, usually from 46 µM), for the others: at the top dose activity change, positive = activation, actives largely listed as activators. 1.3% of 330,000 active. HEK293T ELG1-luciferase reporter, luminescence, 16 h; note: % of control where 0% means no effect; nearly all actives have a fitted effect of over 60% in size
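16 hr compound incubation (37 °C, 5% CO2) of HEK293T cells carrying luciferase-tagged ELG1; luciferase then measured by ONE-Glo luminescence after 30 min at RT.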
Rab9 prom act = qHTS Assay for Rab9 Promoter Activators; Huh7 Rab9 promoter-luciferase reporter, luminescence, 24 h; Potency, µM (doses to about 9.22 µM), for the others: at the top dose activation, negative = inhibition, actives largely listed as activators; 2.8% of 320,000 active; AID 485297, 2010; note: % of control where 0% means no effect; nearly all actives have a fitted effect of over 60% in size
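Steps: seed 1500 Huh7 Rab9-luc cells per well, rest 2 h at 37 °C; add compound in DMSO; incubate 24 h; add luciferase reagent, 10 min ambient; read luminescence.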
Active calls of the source: *; ? = inconclusive; . = not tested or not shown; [ ] = another dose, or the depositor's remark. In the library only some 7.5% were active in any assay of this set; here they are far more common. Calls come from the whole dose curve; as a rule, active = well fitted curve in the direction sought with a large enough effect; inconclusive = small, poorly fitted or top-dose-only effect, or another doubt; inactive = no such curve, though single readings can be large; an effect the other way counts as inactive or inconclusive. Potency is the fitted concentration of half-maximal effect.

SMILES	NPC1 prom act	SMN2 splice enh	FLuc modulator	Luc counter	ELG1 genotox	Rab9 prom act
COc1ccc(CN2C(=O)c3cccnc3C2=O)cc1S(=O)(=O)NC1CCCCC1	2.8%	.	-0.2%	.	0.3%	-2.0%
Cc1ccc(NC(=S)N2CCC(O)CC2)c(C)c1	-7.7%	-4.1%	-3.1%	-2.3%	-3.5%	-1.0%
Cc1c(C)n(CCCN(C)C)c2ncnc(Nc3ccc(F)cc3)c12	-0.6%	.	-5.4%	.	-0.3%	7.4%
COC(=O)c1nc(N)sc1C	-0.6%	13.3%	-0.8%	2.3%	0.8%	-0.7%
O=C(/C=C\NCC(=O)c1ccccc1)c1ccc2ccccc2c1	17.1%	.	26.9µM*	.	10.1%	15.8%
CC(C)(C)CC(=O)NCC(c1ccc2c(c1)OCO2)N1CCOCC1 (stereo unspecified)	.	.	-0.8%	.	.	.
COC(=O)c1cc(NC(=O)Nc2cc(OC)ccc2OC)cc(C(=O)OC)c1	5.6%	-8.1%	-0.6%	-4.0%	-10.6%	-4.9%
CC(C)(C)C(=O)O/N=C(\N)c1c(Cl)cccc1Cl	0.5%	.	0.1%	.	-2.9%	-1.5%
Cc1ccc(/C=N/N2CCN(c3ccccn3)CC2)o1	?	.	?	.	18.1%	?
CCOc1ccc(OCCSc2nc3ccccc3[nH]2)cc1	1.7%	-110.8%	?	3.9%	8.2%	1.7%
CC(=O)COC(=O)C1=NN(c2ccccc2)C(=O)CC1	3.8%	.	-0.9%	.	0.5%	0.6%
COc1ccccc1/C=C/C=N/NC(=O)c1cc(-c2ccco2)[nH]n1	-2.7%	.	16.9µM*	.	-4.9%	-0.3%
CCC(=O)Nc1cccc(NC(=O)c2ccc3c(c2)OCO3)c1	17.3%	?	15.1µM*	-5.9%	7.2%	28.6%
CCOC(=O)N1CCN(C(=O)c2nc3ccccc3s2)CC1	16.4%	?	19µM*	-1.9%	?	12.9%
CCc1ccc(C(=O)COC(=O)c2ccc(Cl)nc2)cc1	17.3%	22.8%	9.53µM*	-4.3%	1.9%	?
Cc1cc(C)cc(OCC(=O)N2CCC(c3nc4ccccc4o3)CC2)c1	.	.	-10.4%	.	.	.
CCC(=O)NC1=C(Cl)C(=O)C(NC(=O)CC)=C(Cl)C1=O	2.9%	.	5.36µM*	.	0.8%	-3.7%
N#C/C(=C/c1cn[nH]c1-c1ccc(Br)cc1)C(=O)O	-2.2%	-17.1%	-18.1%	-2.5%	-18.7%	-3.8%
CCOc1ccc(NC(=O)Cc2ccccc2)c([N+](=O)[O-])c1	1.6%	0.7%	-17.7%	-0.8%	6.6%	10.2%
COc1ccc(NC(=O)Nc2cccs2)cc1Cl	?	.	8.49µM*	.	?	?
COc1cc(C2Nc3cccc4cccc(c34)N2)ccc1OC(C)=O	-0.3%	0.1%	12µM*	-2.1%	3.7%	14.7%
Cc1ccc(NC(=O)c2ccc(CSc3ccccn3)cc2)cc1	?	-6.2%	?	-3.4%	1.0%	?
Cn1cccc1C(=O)OCC(=O)NCc1ccc2c(c1)OCO2	-3.3%	.	.	.	5.3%	0.3%
Fc1ccc(-c2csc(N3CCC(c4ccccc4)C3)n2)cc1 (stereo unspecified)	3.16µM*	?	2.39µM*	-5.6%	17.3%	3.55µM*
CCCCc1nc2ccn(CC(=O)N(C)C)c(=O)c2n1Cc1ccc(-c2ccccc2-c2nn[nH]n2)cc1	.	.	.	4.4%[39.9 µM]	.	.
SMILES	NPC1 prom act	SMN2 splice enh	FLuc modulator	Luc counter	ELG1 genotox	Rab9 prom act
O=C(Nc1ccc(S(=O)(=O)Nc2cnc3ccccc3n2)cc1)c1ccc(Br)o1	-0.1%	-26.1%	16.9µM*	-2.2%	-6.2%	-5.2%
O=C(Nc1ccc(Cl)cc1)OCc1ccccn1	2.51µM*	12.6µM*	12µM*	-3.0%	17.7%	2.24µM*
COc1ccc(OC)c(CCNC(=O)c2cccc(NC3=NC4CS(=O)(=O)CC4S3)c2)c1 (stereo unspecified)	-3.1%	.	6.0%	.	5.8%	-0.8%
C/C(=N\NC(=O)c1ccc2c(c1)OCO2)c1ccco1	?	12.6µM*	9.53µM*	?	14.1%	0.794µM*
Cc1nc2ccc(C(=O)N/N=C/c3ccccc3O)cc2[nH]1	?	.	12µM*	.	?	?
COc1ccc(-n2c(=O)c(-c3cccs3)nc3cnc(Nc4cccc(OC)c4)nc32)cc1	.	4.7%	.	-1.7%	.	.
COc1ccc(NC(=O)c2nc(SCc3ccccc3F)ncc2Cl)cc1	.	0.4%	5.1%	.	.	.
CC(C)CNC(=O)c1cc(-c2ccc3c(c2)OCO3)on1	0.562µM*	.	1.9µM*	.	?	0.501µM*
Cc1ccc(C(=O)Nc2ccc(NC(=O)c3ccco3)c(C)c2)cc1	20.8%	.	5.36µM*	.	?	29.6%
CN(C)/C=N/c1sc2c(c1C#N)CCC2	8.7%	-28.9%	-8.9%	-5.7%	5.2%	1.5%
Cc1nc2nc(-c3ccccc3)cn2nc1C	.	8.91µM*	2.39µM*	10µM*	.	.
Cc1cc(C)c2c(N)c(C(=O)Nc3ccccc3F)sc2n1	1.78µM*	.	.	.	?	2.24µM*
COc1ccc(N2CCN(C3CCCN(Cc4cccc(C(C)=O)c4)C3)CC2)cc1 (stereo unspecified)	-0.9%	.	6.5%	.	-4.7%	-3.7%
CC(=O)Nc1ccc(/C=N/Nc2nc3ccccc3[nH]2)cc1	?	-29.5%	12µM*	-12.0%	-7.9%	?
COc1ccc(C(=O)N/C(N)=N/c2nc3ccccc3o2)cc1	23.4%	-23.2%	-8.2%	-3.9%	2.7%	19.6%
CCc1nnc(NC(=O)CSc2n[nH]c(-c3ccccc3O)n2)s1	0.8%	.	16.9µM*	-1.3%	0.4%	-7.1%
c1ccc(CSc2nc3ccccc3[nH]2)cc1	0.794µM*	.	3.38µM*	.	?	0.794µM*
Cc1cccc(NC(=S)c2nc3ccccc3s2)c1	?	17.8µM*	3.01µM*	-10.9%	?	?
CCCn1nc(NS(=O)(=O)c2cccc3nonc23)c2cc3cc(C)ccc3nc21	18.2%	.	10.7µM*	.	12.0%	7.6%
